Measurements taken from PubChem BioAssay (EPA / NIEHS).
Activity calls are given as the source filed them. Rule for the calls: active = hit-call score of the fitted dose curve at least 0.9, where 1 is the maximum; inactive = score below 0.9.

Experiments:
[1] = ATG_GLI_CIS: Attagene CIS-FACTORIAL HepG2 Assay for human Zinc Finger Protein GLI1 (AID 2282945); settings: HepG2, Attagene cis-factorial reporter mRNA, GLI element; actives raise or lower the signal
Summary of the method: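 Transiently transfected HepG2 cells report endogenous transcription factor activity via cis-element-driven reporter units. After 24 h compound exposure, reporter mRNA was measured by RT-PCR with capillary electrophoresis; bidirectional fitting against DMSO baseline.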

[2] = ATG_ISRE_CIS: Attagene CIS-FACTORIAL HepG2 Assay for human Interferon Regulatory Factor 1 (IRF1) binding to an Interferon-Stimulated Response Element (ISRE) (AID 2282948); settings: HepG2 ISRE cis-reporter (Attagene), mRNA transcription readout; actives raise or lower the signal
Summary of the method: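 Quantitation relies on labelled RT-PCR fragments separated by capillary electrophoresis. Human HepG2 cells bearing cis-promoter reporter constructs were treated 24 h; DMSO served as baseline for bidirectional fitting.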

[3] = ATG_M_32_CIS: Attagene CIS-FACTORIAL HepG2 Assay for M32 Transcription Factor (Internal Marker) (AID 2282949); settings: HepG2 Attagene cis-factorial M32 reporter, mRNA; actives raise or lower the signal;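 note: background control marker of the multiplexed CIS panel rather than a real target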
Summary of the method: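 Internal background marker read-out: RT-PCR/capillary electrophoresis fluorescence of reporter transcripts from transiently transfected HepG2 cells after 24 h chemical exposure. Activity fitted bidirectionally relative to DMSO negative control.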

[4] = ATG_M_06_CIS: Attagene CIS-FACTORIAL HepG2 Assay for M06 Transcription Factor (Internal Marker) (AID 2282950); settings: HepG2 Attagene CIS-FACTORIAL M06 internal marker reporter; actives raise or lower the signal
Summary of the method: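 Steps: transfect HepG2 with multiplexed cis-element reporter constructs; dose chemical 24 h; extract RNA with DNase treatment; reverse-transcribe, PCR-amplify, 6-FAM label, HpaI digest; separate fragments by capillary electrophoresis. Activity fitted both directions versus DMSO.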

[5] = molecular target: Heat shock factor protein 1 (Homo sapiens) (UniProt Q00613); test: ATG_HSE_CIS: Attagene CIS-FACTORIAL HepG2 Assay for human Heat Shock Transcription Factor 1 (HSE) (AID 2282953); settings: HepG2 HSE cis-reporter, Attagene RNA transcription; actives raise or lower the signal
Summary of the method: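 Cells were transfected with cis-element-driven reporter constructs, dosed for 24 h, then total RNA was reverse-transcribed and reporter cDNA amplified, FAM-labelled and digested with HpaI. Fragments were resolved by capillary electrophoresis; gain or loss was fitted against DMSO.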

[6] = ATG_MRE_CIS: Attagene CIS-FACTORIAL HepG2 Assay for human Metal Responsive Element (MRE) (AID 2282954); settings: HepG2 MRE cis-reporter transcription, Attagene multiplex; actives raise or lower the signal
Summary of the method: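 Fluorescent reporter fragments separated by capillary electrophoresis give mRNA induction for the MRE unit after 24 h treatment of transfected HepG2 cells. Endogenous transcription-factor activity is read; DMSO serves as negative control and baseline.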

[7] = molecular target: Paired box protein Pax-6 (Homo sapiens) (UniProt P26367); test: ATG_Pax6_CIS: Attagene CIS-FACTORIAL HepG2 Assay for human Paired Box 6 (PAX6) (AID 2282956); settings: HepG2 CIS-FACTORIAL PAX6 reporter transcription, RNA readout; actives raise or lower the signal
Summary of the method: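 After twenty-four hours of chemical exposure, transfected HepG2 cells are harvested for RNA. Cis-promoter reporter transcripts are amplified, fluorescently labelled and sized by capillary electrophoresis, with gain and loss of signal scored against DMSO.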

[8] = ATG_PXRE_CIS: Attagene CIS-FACTORIAL HepG2 Assay for human Pregnane X Receptor Element (PXRE) (AID 2282957); settings: HepG2 Attagene CIS-FACTORIAL PXRE reporter, mRNA; actives raise or lower the signal
Summary of the method: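 HepG2 cells transiently transfected with cis-regulated multiple reporter transcription units; endogenous factor activity measured as reporter mRNA 24 h after dosing. RT-PCR, fluorescent primer extension, HpaI digestion, capillary electrophoresis; bidirectional fit versus DMSO baseline.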

[9] = ATG_PPRE_CIS: Attagene CIS-FACTORIAL HepG2 Assay for human Peroxisome Proliferator-activated Response Element (PPRE) (AID 2282958); settings: HepG2 PPRE cis-element reporter, Attagene transcription factor profiling; actives raise or lower the signal
Summary of the method: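 PPRE activity in HepG2: transient cis-reporter transfection, 24 h compound incubation, reporter mRNA by RT-PCR and CE fluorescence; gain/loss fitted against DMSO.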

[10] = ATG_Sox_CIS: Attagene CIS-FACTORIAL HepG2 Assay for human SRY-box transcription factor (SOX) (AID 2282960); settings: HepG2 Attagene cis-factorial SOX reporter, mRNA; actives raise or lower the signal
Summary of the method: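 HepG2, cis reporter units, 24 h exposure. Reporter mRNA: RT-PCR → FAM labelling → HpaI → CE fluorescence. Bidirectional fit vs DMSO.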

[11] = molecular target: Transcription factor Sp1 (Homo sapiens) (UniProt P08047); test: ATG_Sp1_CIS: Attagene CIS-FACTORIAL HepG2 Assay for human Specificity Protein 1 (Sp1) (AID 2282961); settings: HepG2 Sp1 cis-reporter transcription, actives raise or lower the signal
Summary of the method: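 Liver-derived HepG2 cells, cis-element reporter library, 24 h treatment; RNA isolated, cDNA amplified with reporter-specific primers, FAM-labeled fragments sized on capillary analyzer. DMSO baseline, bidirectional curve fit.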

[12] = ATG_SREBP_CIS: Attagene CIS-FACTORIAL HepG2 Assay for human Sterol Regulatory Element Binding (SREBP) (AID 2282962); settings: HepG2 Attagene cis-factorial SREBP reporter, mRNA; actives raise or lower the signal
Summary of the method: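 Twenty-four hours after chemical dosing of transfected HepG2 cultures, reporter RNA was converted to cDNA, amplified, end-labelled with 6-FAM and resolved by capillary electrophoresis. Responses were fitted relative to DMSO.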

[13] = molecular target: Signal transducer and activator of transcription 3 (Homo sapiens) (UniProt P40763); test: ATG_STAT3_CIS: Attagene CIS-FACTORIAL HepG2 Assay for human Signal Transducer and Activator of Transcription 3 (STAT3) (AID 2282963); settings: HepG2, Attagene cis-factorial STAT3 reporter transcription; actives raise or lower the signal
Summary of the method: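 Values derive from bidirectional fits relative to DMSO of reporter mRNA levels, measured by RT-PCR with capillary electrophoresis, in HepG2 cells carrying transiently transfected cis-regulated reporter units and exposed 24 h.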

[14] = ATG_TA_CIS: Attagene CIS-FACTORIAL HepG2 Assay for human TA Basal Promoter (AID 2282964); settings: HepG2 Attagene CIS-factorial TA basal promoter reporter; actives raise or lower the signal
Summary of the method: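 Steps: transfect HepG2 with MRTUs; dose 24 h; isolate RNA, DNase-treat, reverse-transcribe; PCR and FAM-label reporter cDNA; digest with HpaI 2h at 37 C; run capillary electrophoresis. Activity fitted both directions against DMSO.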

Measured: outcome

Sequence of Heat shock factor protein 1 (Homo sapiens) (Q00613 whole entry, looked up, the tested form may be a part): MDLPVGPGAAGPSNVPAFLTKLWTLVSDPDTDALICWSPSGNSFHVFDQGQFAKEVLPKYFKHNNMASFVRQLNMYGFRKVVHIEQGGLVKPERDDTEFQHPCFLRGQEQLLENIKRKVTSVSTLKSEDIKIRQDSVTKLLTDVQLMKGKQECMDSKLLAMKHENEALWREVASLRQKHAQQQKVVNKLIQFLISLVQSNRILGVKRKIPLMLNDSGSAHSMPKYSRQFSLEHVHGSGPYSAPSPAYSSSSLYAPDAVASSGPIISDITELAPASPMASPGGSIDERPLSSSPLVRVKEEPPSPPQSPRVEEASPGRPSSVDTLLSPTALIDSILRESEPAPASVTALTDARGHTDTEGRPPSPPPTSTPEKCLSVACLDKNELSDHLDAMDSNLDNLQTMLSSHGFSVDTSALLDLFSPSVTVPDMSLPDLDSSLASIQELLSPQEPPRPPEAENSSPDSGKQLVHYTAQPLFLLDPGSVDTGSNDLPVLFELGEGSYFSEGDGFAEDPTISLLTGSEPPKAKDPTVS
Sequence of Signal transducer and activator of transcription 3 (Homo sapiens) (P40763 whole entry, looked up): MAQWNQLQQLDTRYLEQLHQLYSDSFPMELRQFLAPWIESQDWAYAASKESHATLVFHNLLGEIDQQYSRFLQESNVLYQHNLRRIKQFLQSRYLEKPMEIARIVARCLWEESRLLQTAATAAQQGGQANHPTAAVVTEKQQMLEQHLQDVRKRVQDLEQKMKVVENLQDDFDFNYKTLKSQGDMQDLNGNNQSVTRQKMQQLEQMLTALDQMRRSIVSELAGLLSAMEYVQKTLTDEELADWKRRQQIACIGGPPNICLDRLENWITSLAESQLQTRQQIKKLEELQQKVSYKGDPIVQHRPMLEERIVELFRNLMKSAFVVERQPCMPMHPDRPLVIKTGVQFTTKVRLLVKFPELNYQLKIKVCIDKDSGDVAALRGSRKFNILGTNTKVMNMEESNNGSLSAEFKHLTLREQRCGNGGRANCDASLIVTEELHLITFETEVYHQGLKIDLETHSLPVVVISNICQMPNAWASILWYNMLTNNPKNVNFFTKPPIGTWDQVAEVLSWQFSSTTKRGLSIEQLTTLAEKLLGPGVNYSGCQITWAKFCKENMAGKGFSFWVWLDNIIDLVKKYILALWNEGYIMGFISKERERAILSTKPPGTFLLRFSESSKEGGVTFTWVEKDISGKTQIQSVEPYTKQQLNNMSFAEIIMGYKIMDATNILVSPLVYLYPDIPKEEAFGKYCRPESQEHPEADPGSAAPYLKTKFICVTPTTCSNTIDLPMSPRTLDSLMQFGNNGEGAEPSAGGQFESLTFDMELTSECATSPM
Sequence of Paired box protein Pax-6 (Homo sapiens) (P26367 whole entry, looked up): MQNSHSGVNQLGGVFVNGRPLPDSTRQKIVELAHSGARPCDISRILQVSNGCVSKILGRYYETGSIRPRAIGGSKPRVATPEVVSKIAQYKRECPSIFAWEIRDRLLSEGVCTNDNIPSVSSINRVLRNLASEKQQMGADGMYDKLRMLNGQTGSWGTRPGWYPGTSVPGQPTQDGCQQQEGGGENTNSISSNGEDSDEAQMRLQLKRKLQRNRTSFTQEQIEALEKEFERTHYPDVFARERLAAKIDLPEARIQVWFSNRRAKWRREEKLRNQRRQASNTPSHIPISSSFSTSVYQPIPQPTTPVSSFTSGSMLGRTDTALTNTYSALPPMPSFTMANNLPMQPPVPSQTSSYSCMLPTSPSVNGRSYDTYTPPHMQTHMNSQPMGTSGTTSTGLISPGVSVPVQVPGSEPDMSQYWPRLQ
Sequence of Transcription factor Sp1 (Homo sapiens) (P08047 whole entry, looked up, the tested form may be a part): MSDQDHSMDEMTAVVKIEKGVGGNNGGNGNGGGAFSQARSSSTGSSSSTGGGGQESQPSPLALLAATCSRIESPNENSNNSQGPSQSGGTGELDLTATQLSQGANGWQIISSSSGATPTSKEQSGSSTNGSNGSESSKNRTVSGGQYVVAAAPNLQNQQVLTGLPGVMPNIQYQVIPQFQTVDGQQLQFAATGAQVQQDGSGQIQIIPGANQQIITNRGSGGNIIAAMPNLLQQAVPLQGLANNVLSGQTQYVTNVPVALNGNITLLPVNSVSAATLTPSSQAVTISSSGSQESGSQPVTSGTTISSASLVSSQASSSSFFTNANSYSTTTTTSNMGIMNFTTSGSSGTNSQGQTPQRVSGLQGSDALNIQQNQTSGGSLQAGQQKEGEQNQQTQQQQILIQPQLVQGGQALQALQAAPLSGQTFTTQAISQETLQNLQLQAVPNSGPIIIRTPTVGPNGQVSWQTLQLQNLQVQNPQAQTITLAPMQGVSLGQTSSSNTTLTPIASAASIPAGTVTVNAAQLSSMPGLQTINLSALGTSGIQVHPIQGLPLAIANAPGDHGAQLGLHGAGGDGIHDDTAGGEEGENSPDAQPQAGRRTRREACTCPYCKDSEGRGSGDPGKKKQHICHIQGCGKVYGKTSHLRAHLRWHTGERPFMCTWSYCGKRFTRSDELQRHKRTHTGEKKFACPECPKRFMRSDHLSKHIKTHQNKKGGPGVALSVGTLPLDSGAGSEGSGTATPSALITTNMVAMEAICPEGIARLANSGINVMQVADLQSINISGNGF

NS(=O)(=O)c1cc(C(=O)O)c(NCc2ccco2)cc1Cl
inactive: all assays above
